Screening data: PubChem, National Center for Advancing Translational Sciences (NCATS)
HttQ103 aggreg – inhibitors of mutant huntingtin aggregate formation in PC12 cells; PC12 HttQ103-GFP aggregates, Acumen cytometry, 40 h; Potency, µM (doses to about 46.1 µM), actives largely listed as inhibitors; actives 1.1% (n = 220,000); AID 1688; also: nearly all actives have a fitted effect of over 60% in size
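PC12 cells stably carrying ecdysone-inducible HTT exon 1 Q103–GFP were induced with tebufenozide (100 nM final) and treated with library compounds in titration. GFP aggregates in lysates were counted by laser scanning cytometry.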
ALDH1A1 block – blocks purified human ALDH1A1 activity | P00352 | Purified ALDH1A1, NADH fluorescence, propionaldehyde substrate | Potency, µM (doses to about 75.3 µM), usual class: inhibitors | actives 7.3% (n = 220,000) | AID 1030; active = well fitted inhibition curve with a large enough effect, not every such curve was filed as active; inconclusive = small, poorly fitted or top-dose-only effect, or another doubt; inactive = no such curve, though single readings can be large or run the other way
Target sequence (P00352 whole entry, looked up): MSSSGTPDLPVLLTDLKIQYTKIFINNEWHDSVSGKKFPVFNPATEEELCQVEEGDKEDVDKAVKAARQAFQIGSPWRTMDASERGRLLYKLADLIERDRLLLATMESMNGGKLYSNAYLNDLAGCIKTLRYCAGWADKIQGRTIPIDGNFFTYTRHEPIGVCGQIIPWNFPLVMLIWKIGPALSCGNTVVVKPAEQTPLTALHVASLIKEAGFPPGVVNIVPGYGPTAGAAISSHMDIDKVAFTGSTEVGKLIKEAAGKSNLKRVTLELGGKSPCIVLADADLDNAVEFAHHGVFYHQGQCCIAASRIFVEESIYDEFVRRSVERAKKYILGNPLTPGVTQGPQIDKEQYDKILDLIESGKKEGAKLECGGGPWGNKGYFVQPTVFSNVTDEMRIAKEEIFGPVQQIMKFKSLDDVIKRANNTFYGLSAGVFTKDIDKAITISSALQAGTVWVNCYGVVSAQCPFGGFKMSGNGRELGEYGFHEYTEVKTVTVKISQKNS
LMNA splice mod – modulators of lamin A splicing; AID 1487; HeLa LMNA splicing GFP/RFP minigene ratio, 48 h; Potency, µM (top dose mostly 46.1 µM), hits mostly inhibitors; actives 0.01% (n = 200,000); active = well fitted inhibition curve with a large enough effect in the signal ratio, with a control signal flat, not every such curve was filed as active; inconclusive = small, poorly fitted or top-dose-only effect, or effect the other way, or a change in a side signal; the % refers to the signal ratio
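S3 HeLa stable clones carrying a lamin A-EGFP splicing minigene plus DsRed2 were seeded at 600 cells/well in Opti-MEM with 2% FBS, pin-dosed and incubated 48 h at 37°C. Acumen cytometry (488 nm) gave the GFP/RFP total-intensity ratio.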
HPGD inh – blocks human HPGD enzyme activity. P15428. purified HPGD, NADH fluorescence kinetic, PGE2 substrate. Potency, µM, actives largely listed as inhibitors. actives 4.3% (n = 150,000); active = well fitted inhibition curve with a large enough effect, not every such curve was filed as active; inconclusive = small, poorly fitted or top-dose-only effect, or another doubt; inactive = no such curve, though single readings can be large or run the other way
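NADH formation kinetics: reaction with 30 uM PGE2 and 1 mM NAD+ (final), 20 nM enzyme, Tris-HCl pH 8 with Tween 20, after 15 min compound preincubation at room temperature. Fluorescence change, last versus first of five reads.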
HTT ATP protect – Huntington cell model cytoprotection by ATP luminescence; PC12 HTT-Q103 induced, cytoprotection, ATP luminescence, 40 h; Potency, µM (top dose mostly 56.4 µM), actives largely listed as activators; actives 0.14% (n = 230,000); also: nearly all actives have a fitted effect of over 45% in size
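Compounds were screened for protection of PC12 cells against cell death after tebufenozide induction (100 nM final) of mutant Huntingtin exon 1 (Q103) fused to GFP.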
A number is an active result; n = inactive; u = inconclusive; x = not tested or not shown; [ ] = dose if it differs, or a comment. The list is not random: actives were taken first. Their share in the collection is about 8.8%. Unless noted, calls follow the shape of the dose curve; as a rule, active = well fitted curve in the direction sought with a large enough effect; inconclusive = small, poorly fitted or top-dose-only effect, or another doubt; inactive = no such curve, though single readings can be large; an effect the other way counts as inactive or inconclusive.

SMILES | HttQ103 aggreg | ALDH1A1 block | LMNA splice mod | HPGD inh | HTT ATP protect
Cc1cc[n+](-c2[nH]c(=O)sc2/C=N/N=C(\[O-])c2ccccc2)cc1C | n | 22.4µM | n | x | n
Brc1ccc(CSc2nnc(-c3ccco3)o2)cc1 | n | n | n | 25µM | n[10 µM]
CCOc1ccc(NC(=O)CN2CC(c3ccccc3)CC2=O)cc1 (configuration not stated) | n | n | n | n | n[10 µM]
COc1ccc(NC(=O)CSc2nc3ccccc3c(=O)n2CCCN2CCCCC2)c(OC)c1 | n[9.22 µM] | 10µM | n | n | n
O=C(COc1ccc(Cl)cc1Cl)NC(=S)Nc1ccc(CN2CCOCC2)cc1 | n[9.22 µM] | u | u | x | n[10 µM]
CN(C)CCN1CCc2ccccc21 | n | u | u | n | n
O=C(CNC(=O)c1ccccc1Cl)N/N=C/c1ccc([N+](=O)[O-])s1 | 11µM | n | u | n | n[10 µM]
Cc1ccc(OCC(=O)Nc2cccc(C)n2)c(C)c1 | n | n | n | n | n
COc1ccc(/C=C2\SC(=S)N(N3CCOCC3)C2=O)c(OC)c1 | n[9.22 µM] | x | x | x | n[10 µM]
CCn1c(SCC(=O)Nc2ccc3c(c2)oc2ccccc23)nnc1-c1ccc(N)cc1 | n | 25µM | u | u | n
CC(=O)Nc1ccc(NC(=O)[C@@H]2CCCN2S(=O)(=O)c2ccc3c(c2)OCCO3)cc1 | n | n | x | x | x
O=C(Nc1cccc(C(=O)OCc2cc(=O)n3nc(C4CC4)sc3n2)c1)c1cccc(F)c1 | x | x | n | x | x
CCn1c(=O)c([N+](=O)[O-])c(NCC2CCCO2)c2ccccc21 (configuration not stated) | n[9.22 µM] | x | x | x | n[10 µM]
O=C(CCCSc1nc2ccccc2s1)NCc1ccc2c(c1)OCO2 | n | 3.5µM | n | n | n[1.9 µM]
COc1ccc(C(=O)c2no[n+]([O-])c2C(=O)c2ccc(OC)cc2)cc1 | u | 1µM | u | u | n[0.074 µM]
O=C(CSc1ncnc2ccccc12)c1ccco1 | n | 11.2µM | x | x | n
C=CCSc1ncnc2c1oc1nc3c(cc12)COC(C)(C)C3 | n[9.22 µM] | u | x | x | n[10 µM]
COc1ccc(-c2nc(NC(C)=O)sc2-c2ccc(OC)cc2)cc1 | n | 3.2µM | u | x | u
N#CCCCN1C(=O)C(=C(C#N)C#N)c2ccccc21 | n[9.22 µM] | 0.79µM | n | x | n[10 µM]
COc1ccc(Cl)cc1NC(=S)NNC(=O)c1cccnc1 | n | n | x | x | n
O=C(Nc1nnc(SCC(=O)N2CCCCC2)s1)C1CCCCC1 | n | u | n | 14.1µM | n[10 µM]
CCCCSCCCNC(=O)C1CCC(CNS(=O)(=O)c2c(C)cc(C)cc2C)CC1 (configuration not stated) | x | x | n | x | x
COc1ccc(OC)c(NC(=O)C2=C(C)C(=O)OC23CCCCCC3)c1 | x | x | n | x | x
CCOc1c(Cl)cc(C(=O)Nc2ccccc2C(=O)O)cc1Cl | n | u | u | 14µM | n
COc1ccc2c(C=O)c[nH]c2c1 | n | 6.3µM | n | n | n[10 µM]
SMILES | HttQ103 aggreg | ALDH1A1 block | LMNA splice mod | HPGD inh | HTT ATP protect
O=C(O)CCC(=O)Nc1ccc(C(=O)OCC(=O)c2ccc(Cl)cc2)cc1 | n[9.22 µM] | n | x | x | n[10 µM]
COc1ccc2c(c1)C(=O)[C@@H](OC(=O)Nc1ccc(C)c(Br)c1)[C@H](c1ccc(OC)c(Br)c1)O2 | x | n | x | n | n
CC1CCCC(NC(=O)COC(=O)CN2C(=O)C3CCCCC3C2=O)C1C (configuration not stated) | n | 25.1µM | n | n | n[10 µM]
COc1ccc(-n2nnnc2SCC(=O)Nc2ccccc2N2CCOCC2)cc1 | n[9.22 µM] | n | u | x | n[10 µM]
CCCc1nn2c(=O)cc(COC(=O)c3ccccc3NC(=O)C3CCCCC3)nc2s1 | x | x | n | x | x
COc1ccc(/C=N\NC(=O)CNC(=O)C(c2ccccc2)c2ccccc2)cc1[N+](=O)[O-] | u | 11µM | u | n | n[10 µM]
CCOc1cc2c(cc1/C=C1/NC(=O)N(CC(=O)OC)C1=O)OCO2 | n | 11.2µM | x | x | n
CC(C)C(=O)Nc1cccc(C(=O)Nc2nnc(C(C)C)s2)c1 | n | n | n | n | n[10 µM]
COC(=O)c1c(NC(=O)c2ccco2)sc(C(=O)N2CCCC2)c1C | n | 14.1µM | n | 17.8µM | n
O=C(Nc1ccc(N2CCCC2)c(Cl)c1)c1ccc(Br)o1 | u | 18.9µM | n | n | n[10 µM]
O=C(COC(=O)c1ccc(Br)o1)Nc1ncc(Cl)cc1Cl | n | 18.9µM | n | x | n
